{"source": "paper PMC10668032", "about": "“Altered binding affinity of SIX1-Q177R correlates with enhanced WNT5A and WNT pathway effector expression in Wilms tumor”", "note": "Over roughly 33,000 sequences, “e-score” has its median near -0.053; the highest 2% begin near 0.38. The sample as a whole holds a higher share of the highest values than the screen did.", "data": [{"target": "T1, SIX1 homeodomain (reference allele) (human, UniProt Q15475 108-198)", "T1 sequence": "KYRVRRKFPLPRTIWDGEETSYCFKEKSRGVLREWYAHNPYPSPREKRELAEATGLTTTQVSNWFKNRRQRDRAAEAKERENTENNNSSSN", "assay": "universal protein binding microarray; Universal all-10-mer PBM (8x60K, AMADID 030236), 300 nM GST-tagged protein, Alexa Fluor 488 anti-GST; buffer, salt, pH and temperature not stated (as in Berger); high values mean tight binding", "conditions": "protein: ivt; tags: N-terminal GST; dsDNA, one strand shown", "in_short": "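Binding of GST-tagged homeodomains is given as 8-mer E-scores from the Universal PBM Analysis Suite. The proteins were produced by in vitro transcription/translation, quantified by anti-GST western blot against a recombinant GST standard curve, and applied in duplicate at 300 nM final concentration to universal 'all 10-mer' protein binding microarrays (8×60K format).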", "units": {"binding signal": "E-score"}, "values": [{"sequence": "AGAGGATA", "binding signal": "0.326 ± 0.0175"}, {"sequence": "ATATTCAG", "binding signal": "0.164 ± 0.0437"}, {"sequence": "ATCCGATC", "binding signal": "0.43 ± 0.0245"}, {"sequence": "AATACGAC", "binding signal": "0.18 ± 0.0741"}, {"sequence": "ATATGACA", "binding signal": "0.2181 ± 0.00196"}, {"sequence": "AGGATCGC", "binding signal": "0.27 ± 0.0489"}, {"sequence": "ATACATGG", "binding signal": "0.3102 ± 0.0018"}, {"sequence": "ATAGATAG", "binding signal": "0.167 ± 0.0369"}, {"sequence": "ATATCCTC", "binding signal": "0.426 ± 0.02"}, {"sequence": "ATATCATA", "binding signal": "0.442 ± 0.0274"}, {"sequence": "GGTGGATA", "binding signal": 0.362}, {"sequence": "ACGATACT", "binding signal": "0.439 ± 0.00647"}, {"sequence": "ACAATATG", "binding signal": "0.239 ± 0.0268"}, {"sequence": "ACTGATCG", "binding signal": "0.156 ± 0.0405"}, {"sequence": "CATATGCC", "binding signal": "0.162 ± 0.0394"}, {"sequence": "GGATAACC", "binding signal": "0.297 ± 0.00525"}, {"sequence": "TACAAGTA", "binding signal": "0.162 ± 0.0274"}, {"sequence": "CCTTGATC", "binding signal": "0.243 ± 0.0361"}, {"sequence": "GGGCGATA", "binding signal": "0.347 ± 0.0047"}, {"sequence": "CCCGGATA", "binding signal": "0.424 ± 0.0139"}, {"sequence": "ATAGCTTA", "binding signal": "0.214 ± 0.0605"}, {"sequence": "AGCCGATC", "binding signal": "0.329 ± 0.0103"}, {"sequence": "GGTATCGA", "binding signal": "0.463 ± 0.00936"}, {"sequence": "ACGATCGG", "binding signal": "0.169 ± 0.0263"}, {"sequence": "CAGTGTAG", "binding signal": "0.161 ± 0.0252"}, {"sequence": "GGATGGGA", "binding signal": "0.195 ± 0.0444"}, {"sequence": "GATCCGGC", "binding signal": "0.3929 ± 0.00159"}, {"sequence": "CCGTATAG", "binding signal": "0.239 ± 0.00962"}, {"sequence": "GATTATCA", "binding signal": "0.2193 ± 0.00188"}, {"sequence": "AAATGATA", "binding signal": "0.415 ± 0.0488"}, {"sequence": "CATTATCC", "binding signal": "0.326 ± 0.00937"}, {"sequence": "CTACACCC", "binding signal": "0.263 ± 0.044"}, {"sequence": "ATCGGATC", "binding signal": "0.426 ± 0.0203"}, {"sequence": "AATATCAA", "binding signal": "0.225 ± 0.165"}, {"sequence": "ATCGATCA", "binding signal": "0.17 ± 0.0323"}, {"sequence": "GATACCAA", "binding signal": "0.4303 ± 0.00174"}, {"sequence": "AAGGTATT", "binding signal": "0.248 ± 0.0945"}, {"sequence": "AAACCCAT", "binding signal": "0.169 ± 0.00646"}, {"sequence": "ACGGATCG", "binding signal": "0.354 ± 0.0265"}, {"sequence": "AGGTATAC", "binding signal": "0.4 ± 0.0358"}, {"sequence": "AGATATAT", "binding signal": "0.337 ± 0.0754"}, {"sequence": "ATACGCAC", "binding signal": "0.254 ± 0.00836"}, {"sequence": "AGTATATC", "binding signal": "0.383 ± 0.0642"}, {"sequence": "CAGTTATC", "binding signal": "0.176 ± 0.0291"}, {"sequence": "CGCGATAC", "binding signal": "0.458 ± 0.000728"}, {"sequence": "ATGAGATG", "binding signal": "0.243 ± 0.00629"}, {"sequence": "ATATACGG", "binding signal": "0.305 ± 0.00579"}, {"sequence": "ACACCTCT", "binding signal": "0.239 ± 0.0609"}, {"sequence": "AATACTTG", "binding signal": "0.151 ± 0.0521"}, {"sequence": "GTATTGCA", "binding signal": "0.169 ± 0.0405"}, {"sequence": "TAATATCA", "binding signal": "0.34 ± 0.0768"}, {"sequence": "ATATGTAC", "binding signal": "0.244 ± 0.0293"}, {"sequence": "GATACGAA", "binding signal": "0.335 ± 0.00345"}, {"sequence": "CATCCGGC", "binding signal": "0.226 ± 0.0528"}, {"sequence": "TGATCGCA", "binding signal": "0.171 ± 0.0248"}, {"sequence": "ATATACCC", "binding signal": "0.446 ± 0.0125"}, {"sequence": "GGATCAGA", "binding signal": "0.414 ± 0.0101"}, {"sequence": "GATCGATC", "binding signal": "0.362 ± 0.0437"}, {"sequence": "ATCGGTGG", "binding signal": "0.189 ± 0.0514"}, {"sequence": "AAGATCCT", "binding signal": "0.326 ± 0.0346"}, {"sequence": "CCGTATTA", "binding signal": "0.322 ± 0.00404"}, {"sequence": "CAATATCG", "binding signal": "0.296 ± 0.0508"}, {"sequence": "CCCGGAGA", "binding signal": "0.169 ± 0.0421"}, {"sequence": "GAGCAATA", "binding signal": "0.151 ± 0.0211"}, {"sequence": "GATAGTCA", "binding signal": "0.189 ± 0.0298"}, {"sequence": "ATATCGGA", "binding signal": "0.427 ± 0.0311"}, {"sequence": "CTTCGATA", "binding signal": "0.342 ± 0.0398"}, {"sequence": "ATACGTGG", "binding signal": "0.272 ± 0.04"}, {"sequence": "CTTGGATA", "binding signal": "0.236 ± 0.024"}, {"sequence": "ATCGTGCC", "binding signal": "0.192 ± 0.00267"}, {"sequence": "TATCCATA", "binding signal": "0.39076 ± 0.000148"}, {"sequence": "GGTATACC", "binding signal": "0.464 ± 0.0068"}, {"sequence": "GGCTGATA", "binding signal": "0.422 ± 0.00103"}, {"sequence": "ATGTATGA", "binding signal": "0.261 ± 0.0176"}, {"sequence": "ATCCTACC", "binding signal": "0.299 ± 0.0201"}, {"sequence": "ATACTTAA", "binding signal": "0.19 ± 0.132"}, {"sequence": "ATAAATAC", "binding signal": "0.163 ± 0.0133"}, {"sequence": "GTGTATTA", "binding signal": "0.271 ± 0.032"}, {"sequence": "TCGTCTCA", "binding signal": "0.22 ± 0.0818"}, {"sequence": "ACCGATCT", "binding signal": "0.251 ± 0.0228"}, {"sequence": "AGATATGG", "binding signal": "0.335 ± 0.0142"}, {"sequence": "CTTGATCC", "binding signal": "0.361 ± 0.00995"}, {"sequence": "TACCCGCA", "binding signal": "0.161 ± 0.0756"}, {"sequence": "GATGCGGA", "binding signal": "0.199 ± 0.0357"}, {"sequence": "AGTATCGC", "binding signal": "0.435 ± 0.0231"}, {"sequence": "ACATATCG", "binding signal": "0.389 ± 0.0479"}, {"sequence": "ATCGATGG", "binding signal": "0.185 ± 0.0344"}, {"sequence": "AAGTGGAT", "binding signal": "0.182 ± 0.0178"}, {"sequence": "AGACCCGA", "binding signal": "0.196 ± 0.0537"}, {"sequence": "TCCGCCGA", "binding signal": "0.252 ± 0.00841"}, {"sequence": "AGATAGTA", "binding signal": "0.24 ± 0.0305"}, {"sequence": "GGATCGAA", "binding signal": "0.267 ± 0.0826"}, {"sequence": "CTCAGATA", "binding signal": "0.31 ± 0.032"}, {"sequence": "ATCCGAAA", "binding signal": "0.246 ± 0.022"}, {"sequence": "ATGGTGTA", "binding signal": "0.305 ± 0.00747"}, {"sequence": "GATAATGA", "binding signal": "0.174 ± 0.0154"}, {"sequence": "AGTATCGA", "binding signal": "0.418 ± 0.0178"}, {"sequence": "CTAATACC", "binding signal": "0.285 ± 0.0649"}, {"sequence": "ACACCCGA", "binding signal": "0.294 ± 0.0236"}, {"sequence": "AATTGATA", "binding signal": "0.344 ± 0.0859"}, {"sequence": "GATACAGC", "binding signal": "0.395 ± 0.00544"}, {"sequence": "ATATCAGA", "binding signal": "0.408 ± 0.0495"}, {"sequence": "GTGGTATA", "binding signal": "0.3 ± 0.0344"}, {"sequence": "GATCGATA", "binding signal": "0.408 ± 0.0108"}, {"sequence": "TACGTATA", "binding signal": "0.272 ± 0.0445"}, {"sequence": "CGATCGGC", "binding signal": "0.1802 ± 0.00119"}, {"sequence": "CTATGATA", "binding signal": "0.394 ± 0.0185"}, {"sequence": "TGATATAA", "binding signal": "0.297 ± 0.032"}, {"sequence": "ATACCTGG", "binding signal": "0.27 ± 0.0557"}, {"sequence": "CTATCGTC", "binding signal": "0.163 ± 0.0581"}, {"sequence": "CCGCCTGA", "binding signal": "0.228 ± 0.0274"}]}]}
